According to PubChem BioAssay (EPA / NIEHS):
The source made the active and inactive calls. The calls were made as follows: active = hit-call score of the fitted dose curve at least 0.9, where 1 is the maximum; inactive = score below 0.9.

Tests used:
[1] = ATG_E_Box_CIS: Attagene CIS-FACTORIAL HepG2 Assay for human Enhancer Box (E-box) (AID 2282936); conditions: HepG2 E-box cis-reporter transcription, actives raise or lower the signal
Outline: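 Endogenous transcription factor activity was sensed in human HepG2 liver cells through transfected cis-promoter reporter units. After 24 h of dosing, total RNA was reverse-transcribed and reporter cDNA resolved by capillary electrophoresis.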

[2] = ATG_M_61_CIS: Attagene CIS-FACTORIAL HepG2 Assay for M61 Transcription Factor (Internal Marker) (AID 2282937); conditions: HepG2 Attagene CIS-FACTORIAL M61 internal marker reporter; actives raise or lower the signal
Outline: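 This endpoint serves as an internal background control within a multiplexed HepG2 cis-reporter panel. Cells are exposed for 24 h; reporter mRNA is amplified, fluorescently labelled and sized by capillary electrophoresis, with DMSO as negative control.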

[3] = ATG_EGR_CIS: Attagene CIS-FACTORIAL HepG2 Assay for human Early Growth Response 1 (EGR1) (AID 2282938); conditions: HepG2 Attagene CIS-FACTORIAL EGR reporter mRNA; actives raise or lower the signal
Outline: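 HepG2, transient MRTU transfection (cis promoters), 24 h compound. RNA → RT (oligo-dT) → PCR → 6-FAM labelling → HpaI cut → CE fluorescence. Bidirectional fit, DMSO baseline.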

[4] = ATG_M_19_CIS: Attagene CIS-FACTORIAL HepG2 Assay for M19 Transcription Factor (Internal Marker) (AID 2282939); conditions: HepG2 Attagene CIS-FACTORIAL M19 internal marker reporter; actives raise or lower the signal
Outline: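 HepG2 cells transiently transfected with cis-regulated multiple reporter transcription units were dosed for 24 h; reporter mRNA was quantified by RT-PCR, 6-FAM primer-extension labelling, HpaI digestion and capillary electrophoresis, with bidirectional fitting against DMSO baseline.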

[5] = ATG_Ets_CIS: Attagene CIS-FACTORIAL HepG2 Assay for human Erythroblast Transformation Specific (ETS) (AID 2282941); conditions: HepG2 ETS cis-reporter transcription, actives raise or lower the signal
Outline: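 RT-PCR/capillary electrophoresis fluorescence read-out of reporter mRNA; HepG2 transient multi-reporter transfection; 24 h compound exposure; gain or loss of signal fitted bidirectionally relative to DMSO.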

[6] = target: Hepatocyte nuclear factor 3-beta (Homo sapiens) (UniProt Q9Y261); assay: ATG_FoxA2_CIS: Attagene CIS-FACTORIAL HepG2 Assay for human Forkhead box A2 (FOXA2) (AID 2282942); conditions: HepG2 cis-reporter transcription factor activity, 24 h; actives raise or lower the signal
Chain of Hepatocyte nuclear factor 3-beta (Homo sapiens) (Q9Y261 whole entry, looked up): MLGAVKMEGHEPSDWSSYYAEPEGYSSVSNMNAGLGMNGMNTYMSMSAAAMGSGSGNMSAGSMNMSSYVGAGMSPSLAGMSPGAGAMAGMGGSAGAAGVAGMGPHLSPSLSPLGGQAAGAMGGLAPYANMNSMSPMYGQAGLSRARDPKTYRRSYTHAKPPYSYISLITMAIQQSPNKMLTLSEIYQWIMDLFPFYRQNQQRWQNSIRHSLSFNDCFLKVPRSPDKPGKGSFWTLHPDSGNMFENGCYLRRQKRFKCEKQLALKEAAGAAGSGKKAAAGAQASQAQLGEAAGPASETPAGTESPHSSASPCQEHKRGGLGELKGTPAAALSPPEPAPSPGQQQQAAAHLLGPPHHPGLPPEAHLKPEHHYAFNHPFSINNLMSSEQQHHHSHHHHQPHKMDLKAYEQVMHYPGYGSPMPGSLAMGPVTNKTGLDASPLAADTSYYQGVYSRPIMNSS
Outline: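 Cells: HepG2, transient multiplex reporter transfection. Exposure 24 h. Detection: reporter-specific RT-PCR, fluorescent labelling, restriction digest, capillary electrophoresis. Analysis: bidirectional curve fit, DMSO as negative control.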

[7] = ATG_FoxO_CIS: Attagene CIS-FACTORIAL HepG2 Assay for human Forkhead box O (FoxO) (AID 2282943); conditions: HepG2 Attagene cis-reporter, FoxO element, mRNA; actives raise or lower the signal
Outline: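 24 h chemical exposure, HepG2 with transient cis-MRTU transfection. RNA extraction, oligo(dT) RT, reporter-specific PCR, primer-extension labelling, HpaI digestion, CE fragment analysis; bidirectional fit, DMSO baseline.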

[8] = ATG_GATA_CIS: Attagene CIS-FACTORIAL HepG2 Assay for human GATA Binding Protein (AID 2282944); conditions: HepG2 GATA cis-element reporter, Attagene multiplex mRNA; actives raise or lower the signal
Outline: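 HepG2 cells transiently transfected with multiplexed cis-element reporter units reflecting endogenous transcription factor activity; reporter mRNA measured after 24 h dosing by RT-PCR, 6-FAM labeling, HpaI digestion and capillary electrophoresis. Bidirectional fitting versus DMSO baseline.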

[9] = ATG_GRE_CIS: Attagene CIS-FACTORIAL HepG2 Assay for human Glucocorticoid Response Elements (GRE) (AID 2282947); conditions: HepG2 GRE cis-reporter, Attagene multiplex mRNA; actives raise or lower the signal
Outline: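 Cells (HepG2) bearing transfected cis-promoter reporter transcription units were treated with chemical for 24 hours. Reporter mRNA was measured via RT-PCR with capillary electrophoresis, and activity was fitted in both directions relative to DMSO.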

[10] = ATG_ISRE_CIS: Attagene CIS-FACTORIAL HepG2 Assay for human Interferon Regulatory Factor 1 (IRF1) binding to an Interferon-Stimulated Response Element (ISRE) (AID 2282948); conditions: HepG2 ISRE cis-reporter (Attagene), mRNA transcription readout; actives raise or lower the signal
Outline: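 Read-out: fluorescent RT-PCR products resolved by capillary electrophoresis, reporting endogenous transcription factor activity via ISRE-driven reporter mRNA in transfected HepG2 cells dosed for 24 h; gain or loss fitted relative to DMSO.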

[11] = ATG_M_32_CIS: Attagene CIS-FACTORIAL HepG2 Assay for M32 Transcription Factor (Internal Marker) (AID 2282949); conditions: HepG2 Attagene cis-factorial M32 reporter, mRNA; actives raise or lower the signal;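 also: background control marker of the multiplexed CIS panel rather than a real target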
Outline: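 HepG2 human liver cells transiently transfected with cis-promoter-driven multiple reporter transcription units, dosed 24 h. Reporter mRNA quantified by RT-PCR, FAM-labelled primer extension, HpaI digest and capillary electrophoresis; bidirectional fit versus DMSO baseline.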

[12] = ATG_M_06_CIS: Attagene CIS-FACTORIAL HepG2 Assay for M06 Transcription Factor (Internal Marker) (AID 2282950); conditions: HepG2 Attagene CIS-FACTORIAL M06 internal marker reporter; actives raise or lower the signal
Outline: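 HepG2 cells transiently transfected with cis-regulated multiple reporter transcription units were exposed to chemical for 24 h; reporter mRNA was quantified by RT-PCR, 6-FAM primer labelling, HpaI digestion and capillary electrophoresis, fitted bidirectionally against DMSO.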

[13] = target: Hypoxia-inducible factor 1-alpha (Homo sapiens) (UniProt Q16665); assay: ATG_HIF1a_CIS: Attagene CIS-FACTORIAL HepG2 Assay for human Hypoxia Inducible Factor 1 (HIF1A) (AID 2282951); conditions: HepG2 Attagene cis-factorial HIF1a reporter transcription; actives raise or lower the signal
Chain of Hypoxia-inducible factor 1-alpha (Homo sapiens) (Q16665 whole entry, looked up): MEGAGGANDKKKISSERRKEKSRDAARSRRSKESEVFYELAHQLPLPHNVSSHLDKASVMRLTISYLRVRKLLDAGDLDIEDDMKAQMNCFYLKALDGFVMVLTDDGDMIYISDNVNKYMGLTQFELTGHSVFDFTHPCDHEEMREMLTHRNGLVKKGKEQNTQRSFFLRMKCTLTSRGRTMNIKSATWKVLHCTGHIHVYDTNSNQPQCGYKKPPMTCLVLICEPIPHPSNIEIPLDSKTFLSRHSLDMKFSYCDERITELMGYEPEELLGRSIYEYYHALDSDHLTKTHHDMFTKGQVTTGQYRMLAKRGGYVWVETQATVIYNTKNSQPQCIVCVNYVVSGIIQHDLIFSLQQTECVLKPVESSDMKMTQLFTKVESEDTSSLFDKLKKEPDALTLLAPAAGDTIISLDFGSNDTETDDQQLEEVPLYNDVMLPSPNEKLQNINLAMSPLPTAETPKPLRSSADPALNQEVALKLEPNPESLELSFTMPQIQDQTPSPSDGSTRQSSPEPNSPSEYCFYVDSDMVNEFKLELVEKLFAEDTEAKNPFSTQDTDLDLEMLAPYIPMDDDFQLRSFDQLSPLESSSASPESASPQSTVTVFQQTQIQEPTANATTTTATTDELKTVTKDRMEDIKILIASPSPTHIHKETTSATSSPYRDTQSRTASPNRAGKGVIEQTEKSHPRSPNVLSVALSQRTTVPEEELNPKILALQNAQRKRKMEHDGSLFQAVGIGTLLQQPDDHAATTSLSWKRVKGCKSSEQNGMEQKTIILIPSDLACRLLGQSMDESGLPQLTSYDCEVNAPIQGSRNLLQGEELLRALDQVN
Outline: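 HepG2, transient cis-reporter library, 24 h dosing. RNA → RT (oligo dT) → PCR → 6-FAM primer extension → HpaI → CE. Bidirectional curve fit vs DMSO.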

[14] = target: Heat shock factor protein 1 (Homo sapiens) (UniProt Q00613); assay: ATG_HSE_CIS: Attagene CIS-FACTORIAL HepG2 Assay for human Heat Shock Transcription Factor 1 (HSE) (AID 2282953); conditions: HepG2 HSE cis-reporter, Attagene RNA transcription; actives raise or lower the signal
Chain of Heat shock factor protein 1 (Homo sapiens) (Q00613 whole entry, looked up): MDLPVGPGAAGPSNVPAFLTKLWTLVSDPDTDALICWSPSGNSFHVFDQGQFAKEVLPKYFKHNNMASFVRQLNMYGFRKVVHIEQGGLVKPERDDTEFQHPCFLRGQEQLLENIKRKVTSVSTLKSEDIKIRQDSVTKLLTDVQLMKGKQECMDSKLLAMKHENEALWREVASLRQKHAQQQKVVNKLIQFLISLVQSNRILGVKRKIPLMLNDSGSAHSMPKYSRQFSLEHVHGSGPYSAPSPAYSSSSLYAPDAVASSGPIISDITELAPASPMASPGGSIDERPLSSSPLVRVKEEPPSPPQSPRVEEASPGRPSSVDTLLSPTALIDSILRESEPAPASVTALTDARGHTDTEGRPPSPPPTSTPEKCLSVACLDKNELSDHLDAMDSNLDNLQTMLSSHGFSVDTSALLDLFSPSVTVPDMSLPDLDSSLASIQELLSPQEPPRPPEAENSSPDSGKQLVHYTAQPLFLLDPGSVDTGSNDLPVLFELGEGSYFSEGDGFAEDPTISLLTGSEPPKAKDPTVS
Outline: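 HepG2 cells transiently transfected with multiple reporter transcription units under cis-regulatory promoter control, measuring endogenous transcription factor activity. After 24 h chemical exposure, reporter mRNA quantified by RT-PCR, fluorescent labelling, HpaI digestion and capillary electrophoresis; bidirectional fit versus DMSO.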

[15] = ATG_MRE_CIS: Attagene CIS-FACTORIAL HepG2 Assay for human Metal Responsive Element (MRE) (AID 2282954); conditions: HepG2 MRE cis-reporter transcription, Attagene multiplex; actives raise or lower the signal
Outline: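 Cells were transfected with cis-promoter reporter transcription units, then dosed for 24 h. RNA was reverse-transcribed, amplified, fluorescently labelled and resolved by capillary electrophoresis, and activity was fitted in both directions relative to DMSO.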

[16] = ATG_PBREM_CIS: Attagene CIS-FACTORIAL HepG2 Assay for human Phenobarbital-responsive Enhancer Module (PBREM) (AID 2282955); conditions: HepG2 PBREM cis-reporter, Attagene multiplexed transcription; actives raise or lower the signal
Outline: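 HepG2, transient MRTU transfection, 24 h dosing; RNA → oligo(dT) RT → PCR → 6-FAM extension → HpaI → CE. Bidirectional fit vs DMSO.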

[17] = target: Bile acid receptor (Homo sapiens) (UniProt Q96RI1); assay: ATG_IR1_CIS: Attagene CIS-FACTORIAL HepG2 Assay for human Nuclear Receptor Subfamily 1 Group H Member 4 (NR1H4), IR1 submotif (AID 2282946); conditions: IR1 reporter transcription, actives raise or lower the signal
Chain of Bile acid receptor (Homo sapiens) (Q96RI1 whole entry, looked up): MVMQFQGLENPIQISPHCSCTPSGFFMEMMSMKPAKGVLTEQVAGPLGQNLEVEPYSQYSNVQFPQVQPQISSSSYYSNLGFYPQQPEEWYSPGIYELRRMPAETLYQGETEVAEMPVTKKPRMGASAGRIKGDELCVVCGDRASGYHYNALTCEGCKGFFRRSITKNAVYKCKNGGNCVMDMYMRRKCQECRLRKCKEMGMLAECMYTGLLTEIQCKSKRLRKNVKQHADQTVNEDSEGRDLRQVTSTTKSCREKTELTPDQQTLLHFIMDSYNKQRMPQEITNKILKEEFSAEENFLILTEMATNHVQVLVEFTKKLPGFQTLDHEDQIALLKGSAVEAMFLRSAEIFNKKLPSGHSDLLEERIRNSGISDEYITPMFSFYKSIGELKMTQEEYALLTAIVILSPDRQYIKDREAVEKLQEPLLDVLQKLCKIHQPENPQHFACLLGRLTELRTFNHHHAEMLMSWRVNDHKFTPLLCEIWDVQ
Outline: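 Readout: reporter transcript levels by RT-PCR with fluorescent capillary electrophoresis, from HepG2 cells transiently transfected with multiplexed cis-regulated reporters and dosed 24 h. Gain- or loss-of-signal fitted versus DMSO negative control.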

[18] = target: Hepatocyte nuclear factor 6 (Homo sapiens) (UniProt Q9UBC0); assay: ATG_HNF6_CIS: Attagene CIS-FACTORIAL HepG2 Assay for human Hepatocyte Nuclear Factor 6 (HNF6) (AID 2282952); conditions: HepG2 Attagene cis-factorial HNF6 reporter transcription; actives raise or lower the signal
Chain of Hepatocyte nuclear factor 6 (Homo sapiens) (Q9UBC0 whole entry, looked up, the tested form may be a part): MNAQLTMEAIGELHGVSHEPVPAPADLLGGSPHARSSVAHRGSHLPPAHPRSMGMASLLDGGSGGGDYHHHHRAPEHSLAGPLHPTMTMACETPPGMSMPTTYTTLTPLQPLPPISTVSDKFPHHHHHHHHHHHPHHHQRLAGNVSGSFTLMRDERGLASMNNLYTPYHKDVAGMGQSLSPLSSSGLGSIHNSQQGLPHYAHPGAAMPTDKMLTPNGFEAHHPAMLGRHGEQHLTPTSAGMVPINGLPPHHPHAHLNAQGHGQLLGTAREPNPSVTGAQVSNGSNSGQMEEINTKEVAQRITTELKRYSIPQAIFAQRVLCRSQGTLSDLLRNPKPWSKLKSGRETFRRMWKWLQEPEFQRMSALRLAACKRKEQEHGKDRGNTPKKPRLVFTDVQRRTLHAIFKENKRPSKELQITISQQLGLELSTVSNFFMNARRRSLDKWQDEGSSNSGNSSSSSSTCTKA
Outline: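 Readout: fluorescent reporter-transcript fragments resolved by capillary electrophoresis after RT-PCR, reflecting endogenous factor activity in transfected HepG2. Exposure 24 h. Gain or loss of signal fitted bidirectionally against DMSO.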

[19] = ATG_GLI_CIS: Attagene CIS-FACTORIAL HepG2 Assay for human Zinc Finger Protein GLI1 (AID 2282945); conditions: HepG2, Attagene cis-factorial reporter mRNA, GLI element; actives raise or lower the signal
Outline: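 HepG2 cells transiently transfected with cis-promoter multiplexed reporter units report endogenous transcription factor activity. After 24 h chemical exposure, reporter mRNA was quantified by RT-PCR, 6-FAM labelling, HpaI digestion and capillary electrophoresis, with bidirectional fitting against DMSO.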

Measured: AC50

CCCC(=O)OC(C)(C)Cc1ccccc1
inactive: [1] | [2] | [3] | [4] | [5] | [6] | [7] | [8] | [9] | [10] | [11] | [12] | [13] | [14] | [15] | [16]

CCCC1O[C@@H]2C[C@H]3[C@@H]4CCC5=CC(=O)C=C[C@]5(C)[C@H]4[C@@H](O)C[C@]3(C)[C@]2(C(=O)CO)O1 (some centres undefined)
active: [1] 100 µM | [17] 100 µM | [9] 0.0815 µM | [10] 137 µM
inactive: [2] | [3] | [4] | [5] | [6] | [7] | [8] | [11] | [12] | [18] | [14] | [15] | [16]

C=C(C)C(=O)OCCOC1CC2CC1C1C=CCC21 (centres undefined)
inactive: [1] | [2] | [3] | [4] | [5] | [6] | [7] | [8] | [17] | [10] | [11] | [12] | [13] | [18] | [14] | [15] | [16]

C#CC(C)N(C)C(=O)Nc1ccc(Cl)cc1 (centres undefined)
inactive: [1] | [2] | [3] | [4] | [5] | [6] | [7] | [8] | [17] | [10] | [11] | [12] | [13] | [18] | [14] | [15] | [16]

COc1ccc(N=Nc2cc(C)c(N=Nc3ccc(S(=O)(=O)O)cc3)cc2OC)cc1
active: [1] 100 µM | [5] 166 µM | [8] 100 µM | [14] 100 µM
inactive: [2] | [3] | [4] | [6] | [7] | [9] | [10] | [11] | [12] | [13] | [18] | [15]

OCCCCC(O)CO (centres undefined)
inactive: [1] | [2] | [3] | [4] | [5] | [6] | [8] | [19] | [17] | [9] | [10] | [11] | [12] | [18] | [14] | [15]
active: [13] 23.2 µM

OCc1cccc(Oc2ccccc2)c1
inactive: [1] | [2] | [3] | [4] | [5] | [6] | [7] | [8] | [17] | [10] | [11] | [12] | [13] | [18] | [14] | [15] | [16]

CC1C2CC(CC2C2CCCC(O)C2)C1(C)C (centres undefined)
inactive: [1] | [2] | [3] | [4] | [5] | [6] | [8] | [19] | [17] | [9] | [10] | [11] | [12] | [13] | [18] | [14] | [15]
